Measured values as given in PubChem BioAssay (NCI).
About 79,000 compounds went through this panel and 15% of them were active in at least one assay; those are over-represented in the sample as a whole. Unmarked numbers belong to inactive results. Calls of active or inactive are those of the source. No stated cut-off is given here; in the data, active means growth inhibition above about 70%; inactive means the rest. Where a SMILES comes first, the peptide text is derived from it. [ ]: non-standard residue; d: D form. The star is where a group is joined. Phe(4-NO2) = N[CH](Cc1ccc([N+](=O)[O-])cc1)C(=O)O; Boc = CC(C)(C)OC(=O)*

Key:
[1] = NCI Yeast Anticancer Drug Screen. Data for the rad50 strain (AID 155);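 further: 0% = growth of vehicle-only cultures of the same strain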; conditions: S. cerevisiae rad50 strain growth inhibition; at 50.0 µM; hits give high values
Procedure, shortened: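 A DNA repair-deficient yeast mutant serves as the test organism; compound-induced growth inhibition is calculated against vehicle-treated cells.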

[2] = NCI Yeast Anticancer Drug Screen. Data for the mec2-1 strain (AID 157); conditions: S. cerevisiae mec2-1 strain, at 50.0 µM, hits give high values
Procedure, shortened: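 Test agents were screened against the mec2-1 yeast strain, with defined DNA repair or cell cycle alteration. Growth was scored as inhibition against vehicle-only controls.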

[3] = NCI Yeast Anticancer Drug Screen. Data for the sgs1 mgt1 strain (AID 161);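 further: 0% = growth of cultures given vehicle only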; conditions: S. cerevisiae sgs1 mgt1 strain, at 50.0 µM, hits give high values
Procedure, shortened: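 Test agents were incubated with a DNA-repair-mutant yeast strain. Growth was then read and compared against vehicle-treated controls.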

[4] = NCI Yeast Anticancer Drug Screen. Data for the cln2 rad14 strain (AID 165);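 further: 0% = growth equal to vehicle treated cultures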; conditions: S. cerevisiae cln2 rad14 strain, at 50.0 µM, hits give high values
Procedure, shortened: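 Growth of compound-exposed yeast (cln2 rad14 genotype) measured and expressed as inhibition relative to vehicle.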

[5] = NCI Yeast Anticancer Drug Screen. Data for the bub3 strain (AID 167); conditions: S. cerevisiae bub3 mutant strain, at 50.0 µM, hits give high values
Procedure, shortened: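 Inhibition values come from growth of compound-treated mutant yeast normalised to vehicle-treated controls.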

[6] = NCI Yeast Anticancer Drug Screen. Data for the mlh1 rad18 strain (AID 175); conditions: S. cerevisiae mlh1 rad18 strain growth inhibition; at 50.0 µM; hits give high values
Procedure, shortened: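 In this whole-cell yeast screen, a strain with altered DNA damage repair is challenged with compound, and its growth is measured against matched vehicle-treated controls.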

CC(=O)N=c1ccc2nc(N)nn(O)c-2c1
growth inhibition [1]: 9.5% | growth inhibition [2]: 0.05% | growth inhibition [3]: -10.4% | growth inhibition [4]: -4.95% | growth inhibition [5]: -33.6% | growth inhibition [6]: -26.6%

COC(=O)C(Cc1ccc2c(c1)OCO2)(NC(=O)c1ccccc1)P(=O)(OC)OC (stereo unspecified)
growth inhibition [1]: -30.5% | growth inhibition [2]: 1.05% | growth inhibition [3]: -8.6% | growth inhibition [4]: 16.8% | growth inhibition [5]: -25.1% | growth inhibition [6]: -32.5%

NC(=O)C1CC2CC(Cl)C1C2 (stereo unspecified)
growth inhibition [1]: -0.5% | growth inhibition [2]: -0.1% | growth inhibition [3]: -18.1% | growth inhibition [4]: -45% | growth inhibition [5]: 9.65% | growth inhibition [6]: -22.1%

CCOC(=O)CC(=O)c1sc(SC)c(C#N)c1N
growth inhibition [1]: -8% | growth inhibition [2]: -9.6% | growth inhibition [3]: -10.2% | growth inhibition [4]: -2% | growth inhibition [5]: 1.6% | growth inhibition [6]: 1.6%

OCC1NCCC(O)C1OC1OC(CO)C(O)C(O)C1O (stereo unspecified)
growth inhibition [1]: 5.25% | growth inhibition [2]: -22.1% | growth inhibition [3]: -0.65% | growth inhibition [4]: -2.75% | growth inhibition [5]: -5.7% | growth inhibition [6]: -18.6%

O=c1cc(CC(O)(c2ccccc2)c2ccccc2)cc[nH]1
growth inhibition [1]: 16.1% | growth inhibition [2]: 3.8% | growth inhibition [3]: -4.65% | growth inhibition [4]: -10.8% | growth inhibition [5]: -0.35% | growth inhibition [6]: -1%

COc1ccc(/C=N/N2CN(C(C)C(=O)O)C(C)(O)N=C2N)cc1OC (stereo unspecified)
growth inhibition [1]: -14.2% | growth inhibition [2]: -33.8% | growth inhibition [3]: -20.7% | growth inhibition [4]: -8.95% | growth inhibition [5]: -25.6% | growth inhibition [6]: -50.8%

CCCCC1(C(NC(=O)c2ccccc2Cl)c2ccncc2)C(=O)N(c2ccccc2)N(c2ccccc2)C1=O (stereo unspecified)
growth inhibition [1]: 33.8% | growth inhibition [2]: 15.8% | growth inhibition [3]: 9.15% | growth inhibition [4]: 6.35% | growth inhibition [5]: 33.5% | growth inhibition [6]: 41.5%

COC(=O)CCC(NC(=O)OC(C)(C)C)C(=O)NC(Cc1ccc([N+](=O)[O-])cc1)C(=O)NC(CCC(=O)OC)C(=O)OC (stereo unspecified) (Boc-Glu(OMe)-[Phe(4-NO2)]-Glu(OMe)-OMe; configuration not given here)
growth inhibition [1]: 7.6% | growth inhibition [2]: -6.6% | growth inhibition [3]: 9.9% | growth inhibition [4]: 20.6% | growth inhibition [5]: 11.7% | growth inhibition [6]: -44.1%

COC(=O)/C=C(/C(=O)OC)N(O)C(=O)CN1C(=O)c2ccccc2C1=O
growth inhibition [1]: -16% | growth inhibition [2]: -15.9% | growth inhibition [3]: -18.7% | growth inhibition [4]: -17.3% | growth inhibition [5]: -5.85% | growth inhibition [6]: -23.2%

C=CC(=O)OCCOCCOC
growth inhibition [1]: -21.1% | growth inhibition [2]: -15.9% | growth inhibition [3]: -2.35% | growth inhibition [4]: -5% | growth inhibition [5]: -18.6% | growth inhibition [6]: -14.4%

NC(N)=NC(N)=Nc1ccccc1
growth inhibition [1]: -15.9% | growth inhibition [2]: 14.8% | growth inhibition [3]: -1.8% | growth inhibition [4]: -5.9% | growth inhibition [5]: 1.15% | growth inhibition [6]: 11.6%

COc1cc(C2c3cc4c(cc3OC(Nc3ccccc3)C2C)OCO4)cc(OC)c1OC (stereo unspecified)
growth inhibition [1]: -12.7% | growth inhibition [2]: 5.6% | growth inhibition [3]: 2.95% | growth inhibition [4]: -10.6% | growth inhibition [5]: -6.5% | growth inhibition [6]: 20.8%

CC1(C)C2CC(c3ccccc3)C1/C(=C/O)C2=O (stereo unspecified)
growth inhibition [1]: -16.9% | growth inhibition [2]: -3.2% | growth inhibition [3]: 2.8% | growth inhibition [4]: 36.8% | growth inhibition [5]: -3.85% | growth inhibition [6]: -2.9%

COc1ccc(OC)c(N=Nc2cc(OC)ccc2OC)c1
growth inhibition [1]: -13.6% | growth inhibition [2]: -7.8% | growth inhibition [3]: 1.1% | growth inhibition [4]: -13.8% | growth inhibition [5]: 3.3% | growth inhibition [6]: -11.9%

CC1(C)C2CC(NC(=O)c3ccc([N+](=O)[O-])cc3)C1C2 (stereo unspecified)
growth inhibition [1]: 18.6% | growth inhibition [2]: 4.6% | growth inhibition [3]: -1.5% | growth inhibition [4]: -4.9% | growth inhibition [5]: 3.25% | growth inhibition [6]: 11.9%

CC(=O)NCCCCN(CCCNC(C)=O)C(=O)CNS(=O)(=O)c1cccc2c(N(C)C)cccc12
growth inhibition [1]: -11.2% | growth inhibition [2]: -17.1% | growth inhibition [3]: 16.2% | growth inhibition [4]: 2% | growth inhibition [5]: 17.6% | growth inhibition [6]: -8.65%

NC(Cc1cnc[nH]1)C(=O)NCC(=O)O (stereo unspecified)
growth inhibition [1]: -11.4% | growth inhibition [2]: -6.2% | growth inhibition [3]: -11.8% | growth inhibition [4]: -10.2% | growth inhibition [5]: 4.3% | growth inhibition [6]: -8.95%

O=c1cnn(C2OC(C(O)CO)C(O)C2O)c(=O)[nH]1 (stereo unspecified)
growth inhibition [1]: -6.9% | growth inhibition [2]: -81.5% | growth inhibition [3]: -8.75% | growth inhibition [4]: -27.6% | growth inhibition [5]: -11.2% | growth inhibition [6]: -18.4%

CC(C)(C)C(=O)/C(O)=C\c1ccccc1
growth inhibition [1]: -4.25% | growth inhibition [2]: 6.2% | growth inhibition [3]: -12.2% | growth inhibition [4]: -10.7% | growth inhibition [5]: 10.9% | growth inhibition [6]: -1.2%

COc1ccc(Cl)cc1NC(=O)Nc1cccc(C(C)=O)c1
growth inhibition [1]: -4.55% | growth inhibition [2]: 16.6% | growth inhibition [3]: 11.3% | growth inhibition [4]: -13.3% | growth inhibition [5]: 17.9% | growth inhibition [6]: 31.4%

COC(NC(N)=O)C(=O)O (stereo unspecified)
growth inhibition [1]: 6.9% | growth inhibition [2]: 12.3% | growth inhibition [3]: -1.25% | growth inhibition [4]: -0.9% | growth inhibition [5]: 11.9% | growth inhibition [6]: 13.7%

COc1ccccc1C1CC(c2ccccc2)=Nc2ccccc2S1 (stereo unspecified)
growth inhibition [1]: -3.95% | growth inhibition [2]: -45.2% | growth inhibition [3]: 1.25% | growth inhibition [4]: 5.95% | growth inhibition [5]: -30.8% | growth inhibition [6]: -1.05%

Cc1ccc(NC(=O)COc2ccc(Cl)cc2)c(C)c1
growth inhibition [1]: 2.9% | growth inhibition [2]: 11% | growth inhibition [3]: 12.8% | growth inhibition [4]: 9.45% | growth inhibition [5]: 16.2% | growth inhibition [6]: 0.75%

CCN(CC)CCn1c(C(C)(C)C)nc2ccccc21
growth inhibition [1]: -9.15% | growth inhibition [2]: -20.8% | growth inhibition [3]: -24.1% | growth inhibition [4]: -6.25% | growth inhibition [5]: -15.8% | growth inhibition [6]: -10.9%

ClC(Cl)(Cl)c1ccc(C2OCCO2)cc1
growth inhibition [1]: -17.8% | growth inhibition [2]: -6.8% | growth inhibition [3]: -7.85% | growth inhibition [4]: -26.6% | growth inhibition [5]: -22% | growth inhibition [6]: -0.3%

OC(CNc1ccccn1)c1ccccc1 (stereo unspecified)
growth inhibition [1]: -3.9% | growth inhibition [2]: -44.6% | growth inhibition [3]: -35.6% | growth inhibition [4]: 29.2% | growth inhibition [5]: -33.8% | growth inhibition [6]: 16.2%

CCOC(=O)C(=CC(CC)CC)C(=O)OCC
growth inhibition [1]: 8.7% | growth inhibition [2]: -18.4% | growth inhibition [3]: -10.2% | growth inhibition [4]: -4.1% | growth inhibition [5]: -16.2% | growth inhibition [6]: -0.85%

Cc1ccc(C(=S)NC(=O)Nc2ccccc2)cc1
growth inhibition [1]: -7.1% | growth inhibition [2]: 9.45% | growth inhibition [3]: -17.8% | growth inhibition [4]: -20.9% | growth inhibition [5]: 45.8% | growth inhibition [6]: 1.45%

COc1ccc(/C(Cl)=C(\C=O)c2ccc(OC)c(OC)c2)cc1OC
growth inhibition [1]: 21.9% | growth inhibition [2]: 4.5% | growth inhibition [3]: -0.3% | growth inhibition [4]: -17.1% | growth inhibition [5]: -3% | growth inhibition [6]: -13.1%

Cc1cc(S(=O)(=O)Nc2n[nH]c(N)n2)c(SCC(=O)O)cc1Cl
growth inhibition [1]: -2.5% | growth inhibition [2]: -0.3% | growth inhibition [3]: -27.6% | growth inhibition [4]: 8.55% | growth inhibition [5]: 1.85% | growth inhibition [6]: 18.9%

CN(/N=C/c1ccccn1)C1=NCCN1
growth inhibition [1]: -23.9% | growth inhibition [2]: -29.4% | growth inhibition [3]: -31.2% | growth inhibition [4]: 2.75% | growth inhibition [5]: 6.55% | growth inhibition [6]: -21.4%

CC1N=C(SCC(=O)c2ccc(Cl)cc2)N2C(C)N=C(SCC(=O)c3ccc(Cl)cc3)N12 (stereo unspecified)
growth inhibition [1]: -0.65% | growth inhibition [2]: -17.1% | growth inhibition [3]: -20.6% | growth inhibition [4]: 0.5% | growth inhibition [5]: -6.85% | growth inhibition [6]: 10.2%

O=C(Nc1ccc(Cl)c(Cl)c1)Nc1cccc2nsnc12
growth inhibition [1]: 4.45% | growth inhibition [2]: 7.35% | growth inhibition [3]: -2.7% | growth inhibition [4]: 13.2% | growth inhibition [5]: -1.5% | growth inhibition [6]: 26.2%

Nc1nnc2nc(CC(=O)c3ccccc3)c(CC(=O)c3ccccc3)nn12
growth inhibition [1]: -5.4% | growth inhibition [2]: -2.9% | growth inhibition [3]: 3% | growth inhibition [4]: 32.6% | growth inhibition [5]: -29% | growth inhibition [6]: 16.2%

Nc1nc(N)c2cc(S(=O)(=O)c3ccc(Cl)cc3)ccc2n1
growth inhibition [1]: 21.9% | growth inhibition [2]: 36.1% | growth inhibition [3]: 12.5% | growth inhibition [4]: -12.2% | growth inhibition [5]: 17.8% | growth inhibition [6]: 28.6%

Cc1ccc(OCc2cccc(Cl)c2)cc1
growth inhibition [1]: 17.8% | growth inhibition [2]: -10.4% | growth inhibition [3]: 2.5% | growth inhibition [4]: -2.9% | growth inhibition [5]: -42.1% | growth inhibition [6]: -11.3%

CCCc1c(OC)c(=O)c2c(OC)cc(OC)c3c4c(OC)cc(OC)c5c(=O)c(OC)c(CCC)c(c1c23)c54
growth inhibition [1]: 88.3% (active) | growth inhibition [2]: 92% (active) | growth inhibition [3]: 86.4% (active) | growth inhibition [4]: 88.5% (active) | growth inhibition [5]: 83% (active) | growth inhibition [6]: 92.6% (active)

Cn1c2ccccc2c(=O)c2c(O)cc3c(c21)CC(C1(C)CO1)O3 (stereo unspecified)
growth inhibition [1]: 86.2% (active) | growth inhibition [2]: 79.6% (active) | growth inhibition [3]: 72% (active) | growth inhibition [4]: 80.7% (active) | growth inhibition [5]: 42.5% | growth inhibition [6]: 83.1% (active)

CC[N+](C)(CC)Cc1ccccc1[N+](=O)[O-]
growth inhibition [1]: -32.8% | growth inhibition [2]: -47.3% | growth inhibition [3]: -25.9% | growth inhibition [4]: 2.85% | growth inhibition [5]: -38.8% | growth inhibition [6]: -28.6%

O=C(O)[C@H](c1ccccc1)[C@@H](C(=O)O)c1ccccc1
growth inhibition [1]: -8.25% | growth inhibition [2]: -5.75% | growth inhibition [3]: -8.35% | growth inhibition [4]: -3.35% | growth inhibition [5]: -53.8% | growth inhibition [6]: -1.4%
